Screening results from PubChem.
Tgondii IFNg = blocks Toxoplasma gondii growth in the presence of IFN-gamma. Toxoplasma gondii growth in IFN-gamma-treated host cells; hits give low values. activity change, negative = inhibition, % (no concentration beside the values). 3.8% of 69,000 active. AID 1259416; in the data active = activity change below about -70%, passing the limit was not always enough;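 also: host cells are HeLa cells infected with Toxoplasma gondii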
The depositor's hits bear a star; i = inactive; ! = not active in a repeat. This excerpt belongs to a sample that is enriched for hits.

SMILES | Tgondii IFNg
C(=C\c1ccccc1)/CN1CCC2(CCNCC2)C1 | -41
COCCN1CC[C@H]2OCC[C@@H](C(=O)NCc3cccnc3)[C@@H]2C1 | 69
Cc1cc(NC(=O)c2cc3cccnc3n(Cc3ccccc3F)c2=O)ccc1Br | 12
N#Cc1cccc(CN2C[C@@H]3CN(c4ncccn4)C[C@@H]3C2)c1 | -3
Fc1ccc(C(OCCN2CCCC2)c2ccc(Br)cc2)cc1 (stereo not drawn) | -62
CC1CC1C(=O)N1C[C@H]2CN(Cc3ccccn3)C[C@@H]2C1 (stereo partly drawn) | 207
CN(Cc1ccccn1)C(=O)C1C2CCC1CN(CC(=O)O)C2 (stereo not drawn) | -27
C[C@]12CC[C@H](O)C[C@H]1CC[C@@H]1[C@@H]2C[C@@H](O)[C@]2(C)[C@@H](C3=CC(=O)OC3)CC[C@]12O | -87*
O=C(NCCC(c1ccccc1)c1ccccc1)c1cc2cccnc2n(Cc2ccc(F)cc2)c1=O | -83*
O=C(Nc1ccc2c(c1)OCO2)c1cc2cccnc2n(Cc2ccc(F)cc2)c1=O | 233
COc1ccc2c(c1)CN(C)CC2c1ccc(Cl)c(Cl)c1 (stereo not drawn) | -30
O=C(NCCc1ccccc1)c1cc2cccnc2n(Cc2ccccc2F)c1=O | 4
CCC(CO)NC(=O)C1C=C2c3cccc4c3c(cn4C)CC2N(C)C1 (stereo not drawn) | 18
O=C(NCCC1=CCCCC1)c1cc2cccnc2n(Cc2ccccc2F)c1=O | 29
Cc1cnc(N2CCC3C(C[C@@H](Cn4cncn4)N3C)C2)nc1 (stereo partly drawn) | -1
Cc1cccc(CNC(=O)c2c(O)c3cccnc3n(Cc3ccccc3)c2=O)c1 | -119*
CCN1CCC2(COCc3cnc(NCC4CC4)nc32)C1 (stereo not drawn) | 146
CC(=O)OC[C@]12CCC(C)=C[C@H]1O[C@@H]1[C@H](O)[C@@H](OC(C)=O)[C@@]2(C)[C@@]12CO2 | -81*
CN1[C@H]2CC[C@@H]1CN(C(=O)NC1CCCC1)CC2 | -6
COC(=O)c1cc(N2C[C@@H](c3ccc(OC)cc3)[C@@H]3[C@H]2C2CCN3CC2)ncn1 | -38
O=C(Nc1cccc(C(F)(F)F)c1)c1cc2cccnc2n(Cc2ccc(Cl)cc2)c1=O | 9
c1cncc(CN2CCO[C@@H]3CN(Cc4ccco4)CC[C@@H]3C2)c1 | 87
C=CCN1CC[C@@H]2[C@@H]1CCN2Cc1csc(C)n1 | -2
c1ccc(CN2CCOCC3(CCN(Cc4ccco4)C3)C2)nc1 (stereo not drawn) | 29
Cc1cc(F)ccc1NC(=O)c1c(O)c2cccnc2n(Cc2ccccc2)c1=O | 1
SMILES | Tgondii IFNg
CN1CCC2(CCCN(C(=O)c3ccoc3)C2)CC1 | 13
O=S(=O)(NC1CC2(CCN(Cc3ccccn3)C2)C1)C1CC1 (stereo not drawn) | 1
O=C(Nc1ccc(Br)cc1)c1cc2cccnc2n(Cc2ccc(F)cc2)c1=O | 41
Cc1cc(NC(=O)c2cc3cccnc3n(Cc3ccc(F)cc3)c2=O)ccc1Br | 44
O=C(NCc1ccco1)c1c(O)c2cccnc2n(Cc2ccccc2)c1=O | -99*
CCOc1ccc(NC(=O)c2cc3cccnc3n(Cc3ccccc3)c2=O)cc1 | 103
COc1ccc2c(c1)C1(CCN(C(=O)c3ccc(Oc4ccccc4)cc3)CC1)CC2CC(=O)O (stereo not drawn) | -20
Cc1ccc(N2CCC3(CC2)COCCN3CCN(C)C)nn1 | 23
CC(NC(=O)c1cc2cccnc2n(Cc2ccccc2F)c1=O)c1ccccc1 (stereo not drawn) | 18
CC(=O)[O][Hg][c]1ccccc1 | -72*
CN1CC(C(=O)O)CN2CCN(C(=O)Cc3ccc(F)cc3)CC2C1 (stereo not drawn) | 3
CCCN1CC[C@@H]2C[C@H](C(=O)Nc3cccnc3C)O[C@@H]2C1 | 33
Cc1cc(C)cc(CN2CC3CNC(C3)C2)c1 (stereo not drawn) | 26
NC(=O)N1c2ccccc2[C@@H]2CNCC[C@@H]21 | -20
O=C(NCc1ccccc1)c1cc2cccnc2n(Cc2ccc(F)cc2)c1=O | -14
COc1ccc2c(c1)C1(CCN(C(=O)c3nn(C)c4ccccc34)CC1)CC2CC(=O)O (stereo not drawn) | -74*
CC(=O)Nc1ccc(CN(C)C(C)Cc2ccccn2)cc1 (stereo not drawn) | -5
CCCCCOc1c(OC)ccc2cc(C(=O)NCc3ccc4c(c3)OCO4)c(=O)[nH]c12 | -74*!
Cc1ccc(C(=O)CN2C(=O)CN=C(c3ccc(C)cc3)c3c2sc2c3CCCC2)cc1 | 24
NCCc1n[nH]c(=O)n1C1CCCCC1 | 1
Cn1cc(N2C[C@@H]3CN(CCO)C[C@@H]3C2=O)cn1 | 23
O=C(Nc1ccc(F)cc1)c1cc2cccnc2n(Cc2ccc(Cl)cc2)c1=O | 137
CCS(=O)(=O)N1CC[C@@]2(CN(C)C[C@H]2COCc2cccnc2)C1 | -2
CNC(=O)[C@H]1C[C@H]2CN(CC3CC3)C[C@H]1O2 | 8
CN1CCC2(CCN(Cc3ccncc3Cl)CC2)C1 | 2
SMILES | Tgondii IFNg
CCCN1C(=O)C(C(=O)/C=C/c2ccc(C)cc2)C2c3ccccc3OC13CCCCC23 (stereo not drawn) | 4
O=C(NCc1ccco1)c1cc2cccnc2n(Cc2ccc(F)cc2)c1=O | -95*
O=C(O)COc1ccc(Cl)cc1Cl | 16
O=C1NCCN(Cc2ccccc2)C12CCNCC2 | 89
O=C(Nc1ccc(OC(F)(F)F)cc1)c1cc2cccnc2n(Cc2ccccc2)c1=O | 120
CN1CC[C@@H]2C(=O)N(c3ccccc3)CCO[C@@H]2C1 | i
CCCCCN1CC2CN(C(=O)CCc3cccnc3)CC2C1 (stereo not drawn) | 51
O=C(NCc1ccc(F)cc1)c1cc2cccnc2n(Cc2ccc(Cl)cc2)c1=O | -37
COc1cc2c(cc1OC)[C@@H]1C(=O)c3ccc4c(c3O[C@@H]1CO2)CC(C(C)C)O4 (stereo partly drawn) | -82*
Clc1ccc(Cl)c(C2NCCc3[nH]cnc32)c1 (stereo not drawn) | 4
CCn1ncnc1CN1CCC2(CCCNC2)C1 (stereo not drawn) | 41
CCOC(=O)c1ccc(NC(=O)c2cc3cccnc3n(Cc3ccccc3)c2=O)cc1 | 13
COCCN1C[C@H]2CCCC(OCc3cccnc3)[C@@H]2C1 (stereo partly drawn) | -4
O=C(NCc1ccccc1Cl)c1c(O)c2cccnc2n(Cc2ccccc2)c1=O | -108*
Cc1ccc(CN2C[C@@H]3OCCN(c4ncccn4)[C@H]3C2)s1 | -66
C=C1[C@@H](C)[C@H]2[C@H](Cc3ccccc3)NC(=O)[C@]23OC(=O)/C=C/[C@H](O)CCC[C@@H](C)C/C=C/[C@H]3[C@@H]1O | -98*
Cc1cc(N2C[C@H](c3cc(F)cc(F)c3)[C@@H]3[C@H]2C2CCN3CC2)nc(N)n1 | -16
C/C(=C\c1csc(C)n1)[C@@H]1C[C@@H]2O[C@@H]2CCC[C@H](C)[C@H](O)[C@@H](C)C(=O)C(C)(C)[C@@H](O)CC(=O)O1 | -68
Cc1cc(C)c(NC(=O)c2cc3cccnc3n(Cc3ccc(F)cc3)c2=O)c(C)c1 | -78*
c1ccc(N2CCNCC2)c(-c2cccc3cccnc23)c1 | 11
Cc1ccc(CNC(=O)c2cc3cccnc3n(Cc3ccc(F)cc3)c2=O)cc1 | -8
